Algae TAG accum: inducers of triacylglycerol accumulation in Chlamydomonas reinhardtii algae | Chlamydomonas reinhardtii TAG, Nile Red fluorescence, 72 h | calls only at 10 µM (by protocol) | 0.84% of 44,000 active; call rule not given here;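 also: hits raise Nile Red signal meaning more stored TAG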
Calls only; - = inactive; + = active, no number. This excerpt belongs to a sample that is enriched for hits.

SMILES	Algae TAG accum
O=[N+]([O-])c1ccc(CN2CCN(C3CCN(Cc4ccccc4)CC3)CC2)cc1	-
Cc1ccc(CN2CCC(C(=O)N(CCO)Cc3ccccc3)CC2)cc1	-
CCN(CC)CC#Cc1ccc(C#CCN(CC)CC)cc1	+
COc1ccc(NC(=O)Nc2nnc(COc3cc(C)cc(C)c3)s2)cc1	-
c1ccc(CN2CCN(C3CC4CCC3C4)CC2)cc1 (stereo not given)	+
CCOc1ccc(CN2CCC(C(=O)N(CCO)Cc3ccccc3)CC2)cc1	-
c1ccc(COc2ccc(OCCCCN3CCOCC3)cc2)cc1	-
CCCCOc1ccc(CNc2ccc3c(c2)OCO3)cc1	-
CCN(CC)CC#CC(O)c1ccccc1 (stereo not given)	-
O=C(O)CCCN1C(=O)C(=O)C(=C(O)c2ccccc2)C1c1ccccc1Cl (stereo not given)	-
Cc1cccc(NC(=O)COc2ccc(Br)cc2)c1C	-
Cc1ccccc1NC(=O)c1c(Br)sc2c1CCCC2	-
CCS(=O)(=O)N1CCN(C2CCCCCCC2)CC1	+
CC(=O)N1c2ccccc2NC2=C(C(=O)CC(c3cccc([N+](=O)[O-])c3)C2)C1c1ccco1 (stereo not given)	-
O=C(CCC1CCCC1)N1CCN(c2ccc(F)cc2)CC1	-
O=c1c2ccccc2ncn1CCOc1cccc(Br)c1	-
OC1CCN(CC2CC3C=CC2C3)CC1 (stereo not given)	-
COc1cc(CN2CCN(C/C=C/c3ccccc3)CC2)cc(OC)c1OC	-
O=[N+]([O-])c1cccc(CN2CCN(C3CC4CCC3C4)CC2)c1 (stereo not given)	-
CC1CCN(S(=O)(=O)c2ccc(NC(=O)c3cccc([N+](=O)[O-])c3)cc2)CC1	+
O=[N+]([O-])c1ccccc1CN1CCCC1	-
Oc1ccc(Br)cc1CN1CCN(C2CC3CCC2C3)CC1 (stereo not given)	-
O=[N+]([O-])c1ccccc1CN1CCN(CC2CC3C=CC2C3)CC1 (stereo not given)	+
O=C(NCCc1ccc(Cl)cc1)C(=O)Nc1nccs1	+
Cn1cccc1CN1CCN(Cc2ccco2)CC1	-
SMILES	Algae TAG accum
Cn1cnnc1SCC(=O)Nc1ccc(F)c(Cl)c1	-
Fc1ccccc1CSC1=NCCN1	+
Cc1cc([N+](=O)[O-])ccc1NC(=O)c1ccncc1	-
O=C(C1CCN(CC2CCCCC2)CC1)N1CCN(c2ccccc2F)CC1	+
COc1ccc(C(=O)Nc2cc(Cl)ccc2Cl)cc1NC(=O)c1cccc([N+](=O)[O-])c1	-
O=C(Nc1ccc(S(=O)(=O)N2CCCCC2)cc1)c1cccc([N+](=O)[O-])c1	-
N/C(=N/OC(=O)N1c2ccccc2Sc2ccccc21)c1ccncc1	-
c1coc(CN2CCN(Cc3ccncc3)CC2)c1	-
Cc1ccc(CNC(=O)C(=O)NCc2ccccc2Cl)cc1	-
Cc1cccc(N2CCN(C(=O)C3CCN(CC4CCCCC4)CC3)CC2)c1C	+
CCc1nnc(NC(=O)c2ccc(Br)c(S(=O)(=O)N(CC)CC)c2)s1	-
CCc1ccc(CN2CCC(C(=O)N(CC)Cc3ccccc3)CC2)cc1	+
C(=C\c1ccccc1)/CN1CCN(C2CCN(CCc3ccccc3)CC2)CC1	-
c1coc(CN2CCN(C3CCCCCC3)CC2)c1	+
COc1ccc(CN2CCN(Cc3ccc(OC)c(OC)c3)CC2)cc1	-
Cc1ccc(S(=O)(=O)N2CCN(c3ccc([N+](=O)[O-])c(N4CCN(C)CC4)c3)CC2)cc1	-
Nc1cc(=O)[nH]c(SCC(=O)Nc2ccc(Cl)cc2)n1	-
COc1cc(OC)c(OC)cc1CN1CCN(c2cc(C)ccc2C)CC1	-
C=C(C)C(C)(O)C#CCN1CCCCC1 (stereo not given)	-
Ic1ccc(OCCCN2CCOCC2)cc1	-
Cc1cccc(N2CCN(C(=O)C3CCN(CC(C)C)CC3)CC2)c1C	-
Cc1ccc(OCC(=O)Nc2cccc([N+](=O)[O-])c2C)c(Br)c1	-
COc1cc(/C=C(\C#N)c2nc3ccccc3[nH]2)cc2c1OCO2	-
O=[N+]([O-])c1ccc(CN2CCN(C3CC4CCC3C4)CC2)cc1 (stereo not given)	+
C=C(C)CN(CC)C(=O)C1CCN(Cc2ccc(Cl)cc2)CC1	+
SMILES	Algae TAG accum
Cc1ccc(-c2nnc(-c3ccccc3Cl)o2)cc1	-
C=CCn1c(NC(C)=O)c(S(=O)(=O)c2ccccc2)c2nc3ccccc3nc21	-
O=C(C1CCN(CCCc2ccccc2)CC1)N1CCCCC1	-
Cc1ccc(C)c(-c2csc(NC(=O)c3ccc(C#N)cc3)n2)c1	-
Cc1ccc(OCC(=O)N2CCN(c3ccc(Cl)cc3[N+](=O)[O-])CC2)cc1	-
c1ccc(N2CCN(Cc3ccco3)CC2)cc1	-
CN(C)CCN(Cc1ccccc1)Cc1ccc([N+](=O)[O-])cc1	-
CCN(CC)C(=O)C1CCCN(Cc2ccc(Cl)cc2)C1 (stereo not given)	-
C=CCn1c(SCC(=O)O)nnc1-c1ccccc1	-
CCc1ccccc1N(CC(=O)Nc1ccc2c(c1)OCCO2)S(=O)(=O)c1ccccc1	-
C=C(C)CN(CC)C(=O)C1CCN(CC2CC=CCC2)CC1 (stereo not given)	+
OC(COc1ccc(OCC(O)CN2CCCC2)cc1)CN1CCCC1 (stereo not given)	-
COc1ccc(CN2CCN(C/C=C/c3ccccc3)CC2)cc1	+
Cc1ccc(NC(=O)C(=O)NCCc2ccc(Cl)cc2)cc1C	-
Clc1cccc(NCc2ccncc2)c1	-
C1=CC2CC1CC2CN1CCN(Cc2ccco2)CC1 (stereo not given)	+
Cc1ccc(CN2CCC(C(=O)NCc3ccccc3Cl)CC2)cc1	+
OCCN1CCN(C2CCN(CC3CC4C=CC3C4)CC2)CC1 (stereo not given)	-
Cc1ccc(CN2CCC(C(=O)N3CCN(c4cccc(C)c4C)CC3)CC2)o1	-
Cc1cccc(OCCCCN2CCOCC2)c1	+
O=[N+]([O-])c1ccc(OCCCCN2CCCCC2)cc1	-
COc1cccc(NC(=O)C(N)=O)c1	-
CC1CCCN(c2nc(-c3ccc([N+](=O)[O-])cc3)nc3ccccc23)C1 (stereo not given)	-
COc1ccc(NC(=O)CCCOc2ccc(Cl)cc2)c(OC)c1	-
COc1cc(C)ccc1OCCOc1cccc(Cl)c1	-
SMILES	Algae TAG accum
O=C1C(=O)N(Cc2ccc(F)cc2)c2ccc(Br)cc21	-
C1=CC2CC1CC2CN1CCN(Cc2ccncc2)CC1 (stereo not given)	-
CCN(Cc1ccccc1)C(=O)C1CCN(CC2CC=CCC2)CC1 (stereo not given)	-
CC1CCN(S(=O)(=O)c2ccc(Cl)c(C(=O)Nc3cccc([N+](=O)[O-])c3)c2)CC1	-
Cc1ccc(CN2CCC(C(=O)N3CCN(c4ccccc4F)CC3)CC2)cc1	-
N#Cc1sc2nc(-c3cccnc3)ccc2c1N	-
CCN(Cc1ccccc1)C(=O)C1CCNCC1	-
CCNC(=O)c1cc(OCC)c(OCC)c(OCC)c1	-
OC(COc1ccccc1Br)CN1CCCCC1 (stereo not given)	+
COc1ccc(CC(=O)Nc2ccc(C)c(C)c2)cc1	-
COc1ccc(OC)c(Nc2nc3nonc3nc2N2CCOCC2)c1	-
C=CCN1C(=O)C(=O)c2cc(Br)ccc21	+
CCN1CCN(C(=O)c2ccc(C(C)(C)C)cc2)CC1	+
O=C(NCCc1ccccc1)C1CCN(Cc2ccccc2Cl)CC1	-
